Bioassay records (PubChem)
Sampled rows, rich in hits. Any-hit rate of the full collection: about 0.74%.
Keap1-Nrf2 PPI: Keap1-Nrf2 protein-protein interaction inhibitors, primary screen, biochemical, fluorescence polarization, single point | AID 504523, 2011 | inhibition, % at 9.4 µM | 340,000 tested, 0.15% active | Keap1 Kelch-Nrf2 peptide fluorescence polarization, 1536-well | Kelch-like ECH-associated protein 1 (Homo sapiens), Q14145; in the data active = inhibition above about 12%;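 also: human Keap1 Kelch domain with fluorescein labeled Nrf2 9mer peptide probe; 0% = neutral control wells and 100% = peptide positive control; higher means more block of Keap1 binding to Nrf2 peptide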
LANA DNA inh: inhibitors of KSHV C-LANA binding to DNA, primary screen, biochemical, fluorescence polarization, FAM-LBS DNA, MBP-C-LANA, single point. Kaposi's sarcoma herpesvirus LANA C-terminal domain (residues 932-1162) DNA binding. inhibition, % at 9 µM. 340,000 tested, 0.078% active. AID 504423, 2011;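 active = highest replicate inhibition at or above 60% at 9 µM, even if other replicates fall short; inactive = all replicates below 60% inhibition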;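 also: 0% = neutral control wells and 100% = 4 µM acridine orange control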
Cardiac RTF inh: cardiac RTF calcium sensitivity inhibitors, primary screen, biochemical, IANBD-TnC fluorescence, EC70 calcium; Troponin I, cardiac muscle (Homo sapiens) + Troponin T, cardiac muscle (Homo sapiens) + …; IANBD-labeled cardiac RTF, Ca2+ fluorescence; inhibition, % at 7.15 µM; 340,000 tested, 0.12% active; AID 493244, 2011;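 active = inhibition above the mean inhibition of all tested compounds plus 3 SD, cut at about 17% in these data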;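 also: assay run at fixed EC70 calcium of 1.6 mM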
eLon inh: inhibitors of E. coli Lon protease, primary screen, biochemical, fluorescence polarization; purified E. coli Lon protease; inhibition, % at 7.94 µM; 360,000 tested, 0.42% active; AID 602123, 2011; in the data active = inhibition above about 13%, passing the limit was not always enough;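 also: 0% = enzyme with probe and DMSO and 100% = no enzyme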
cardiac RTF act: cardiac RTF calcium sensitivity activators, primary screen, biochemical, IANBD-TnC fluorescence, EC20 calcium | Troponin I, cardiac muscle (Homo sapiens) + Troponin T, cardiac muscle (Homo sapiens) + … | IANBD-labeled TnC RTF fluorescence at EC20 calcium; 0% EC20 calcium, 100% full calcium | activation, % at 7.2 µM | 340,000 tested, 0.24% active;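 active = activation above the mean over all tested compounds plus 3 SD, cut at about 30% in these data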;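 also: rise in fluorescence read as greater calcium sensitivity of cardiac thin filaments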
Numbers without * were called inactive; i = inactive; x = no result shown; + = active, no number.

SMILES | Keap1-Nrf2 PPI | LANA DNA inh | Cardiac RTF inh | eLon inh | cardiac RTF act
CC1(Oc2ccccc2-c2ccno2)CCN(Cc2csc3ccccc23)C1 (configuration not stated) | x | x | x | 5.7 | x
CCOC(=O)Cn1c(=O)oc2cc(S(=O)(=O)NCc3ccccn3)ccc21 | -3.5 | 1.2 | -3.5 | 25.9* | 0.1
CCCCn1nnnc1C(c1cc2ccccc2o1)N(C)Cc1ccccc1 (configuration not stated) | x | x | x | 1.6 | x
CCN(CC)c1ccc2cc(-c3nc4ccccc4n3C)c(=O)oc2c1 | -5.9 | 4.2 | -188.2 | -173.3 | 102.3*
COc1cc2c(cc1[N+](=O)[O-])-c1ccc([N+](=O)[O-])cc1C2 | x | x | x | -8.5 | x
COc1ccc(-c2nn(-c3ccccc3)cc2/C=C2/SC(=S)N(Cc3ccco3)C2=O)c(C)c1 | -5.0 | -0.1 | -3.6 | -4.5 | -4.4
COc1ccccc1N1C(C)=CC(=C(C#N)c2nc3ccccc3s2)C=C1C | 1.5 | 2.1 | -44.2 | -4.7 | 52.9*
O=C(NCc1cccc(F)c1)c1cccc2c1C(=O)c1ccc(N3CCC(Cc4ccccc4)CC3)cc1S2(=O)=O | 6.4 | 16.6 | -220.8 | 38.8* | 177.8*
COc1ccccc1N1C(=O)c2cccc3c(C(=O)O)ccc(c23)C1=O | -5.9 | 0.6 | -0.7 | -0.1 | -0.8
O=C(O)c1cc(Cl)ccc1-c1ccc(/C=C/c2cc(C(F)(F)F)[nH]c(=O)n2)o1 | -284.5 | -11.2 | i | -283.8 | 447.5*
O=S1(=O)C[C@H](N2CCCC2)[C@@H](COCc2ccccc2)N1 | x | x | x | -2.8 | x
Cc1cccc(Nc2nc(N)c([N+](=O)[O-])c(NCc3ccccc3)n2)c1 | + | x | x | 6.5 | x
CCCCN1C(=O)/C(=C/C=C2\Oc3ccccc3N2CC)SC1=S | -8.4 | 0.5 | -240.7 | -467.2 | 186.0*
O=C(COC(=O)CCc1c[nH]c2ccccc12)Nc1ccccc1 | -1.4 | 0.4 | 3.1 | -2.4 | -3.4
O=c1[nH]ncc2c3ccccc3n(Cc3cccc(Cl)c3)c12 | -13.2 | 1.9 | -54.4 | -122.4 | 55.7*
Cc1ccc(/C=c2/sc3nnc(-c4ccccc4Cl)n3c2=O)o1 | -2.6 | 1.0 | -3.9 | -15.3 | -0.7
C[n+]1ccc(/C=C/c2ccc(Br)cc2)cc1 | 1.6 | -0.1 | -0.7 | 0.8 | 0.8
COCCN1C(=O)/C(=C/c2ccc(N3CCCC3)cc2C)SC1=S | -4.4 | -0.3 | -76.2 | -195.7 | 68.7*
CCOC(=O)C1(C)CCN1C(=O)c1cccc(C(F)(F)F)c1 (configuration not stated) | x | x | x | -1.4 | x
O=c1cc2oc3cc(O)c(O)cc3c(-c3ccccc3O)c-2cc1O | 49.1* | 145.6* | -23.3 | 92.0* | 51.1*
Oc1sc(C=Nc2ccccc2)c2ccccc12 | -11.8 | 2.2 | -110.9 | -169.9 | 75.3*
CCCN1C=CC(=CC=C(C#N)C#N)C=C1 | -102.0 | -28.4 | -47.9 | -425.6 | 42.2*
CCOC(=O)/C(=C/C=C1\Sc2cc(C)c(C)cc2N1CC)C(C)=O | -20.6 | -19.1 | -208.6 | i | 160.2*
CC(=O)Nc1cc(-c2ccc(N)nc2)cn2c(-c3cccc(C(F)(F)F)c3)cnc12 | x | x | x | -31.4 | x
CCCCCCNC(=O)C(C#N)c1nc2ccccc2nc1N1CCCC1 (configuration not stated) | -0.6 | 1.0 | 4.7 | 1.7 | 38.1*
SMILES | Keap1-Nrf2 PPI | LANA DNA inh | Cardiac RTF inh | eLon inh | cardiac RTF act
N#CC1=C(N)SC(N)=C(C#N)C1c1cccc(Oc2ccccc2)c1 | -33.0 | -1.5 | -71.1 | -401.9 | 37.3*
COc1ccc(/C=C2\N=C(C(C)(C)C)OC2=O)c(OC)c1 | 0.4 | 5.3 | -3.3 | -3.9 | -2.4
COc1ccccc1N=C1NC(=O)/C(=C/c2ccc(N(C)C)cc2)S1 | -7.8 | -4.8 | -87.5 | -463.9 | 47.5*
O=C(NCc1ccco1)c1cccc2c1C(=O)c1ccc(N3CCC(Cc4ccccc4)CC3)cc1S2(=O)=O | -2.8 | 10.2 | -196.8 | -149.4 | 117.3*
Cc1ccc(NC(=O)CSCC(=O)N(C)Cc2c(F)cccc2Cl)cc1 | x | x | x | -11.9 | x
COc1ccc(Cn2cc(CN(C)C3CN(Cc4cn(Cc5ccc(OC)cc5)nn4)S(=O)(=O)C3)nn2)cc1 (configuration not stated) | x | x | x | -4.3 | x
